A selection: hits, their analogues and other compounds. The true share with any hit is near 2.3%.
EBV LMP1 NFkB: EBV LMP1-driven NF-kappaB luciferase reporter inhibitors, primary screen, cell-based, luminescence, single point. LMP1-induced NF-kappaB luciferase reporter cells. inhibition, % at 12.5 µM. 350,000 compounds, 0.69% hits; in the data active = inhibition above about 41%; inconclusive = no clear call, values can overlap the other calls
Shn3 3UTR inh: reduction of Shn3 3'UTR firefly luciferase signal, primary screen, Schnurri-3 inhibitor project, cell-based, Clone20 osteoblasts, set 2 | Clone20 osteoblast Shn3 3'UTR firefly luciferase, 24 h | inhibition, % at 12.5 µM | 360,000 compounds, 0.52% hits;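 active = mean inhibition of at least 75% with every replicate also reaching 75%; inconclusive = mean inhibition at least 75% but some replicate below; inactive = mean inhibition below 75%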
Gli-Sufu antag: Gli-Sufu pathway antagonists, primary screen, luciferase luminescence, Sufu-KO-LIGHT cells, uHTS; inhibition, % at 5 µM; Sufu-KO-LIGHT fibroblasts, Gli luciferase reporter luminescence; 340,000 compounds, 0.74% hits; AID 588413, 2011;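 active = inhibition above about 55%, limit read from the data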
MITF TRPM1 inh: inhibitors of MITF-dependent TRPM1 promoter reporter, primary screen, cell-based, SK-MEL-5, single point, luciferase; SK-MEL-5 TRPM1 promoter luciferase, 24 h; 330,000 compounds, 0.83% hits; inhibition, % at 12.5 µM;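 active = mean inhibition across replicates of 60% or more, whatever share of single replicates reaches that level; inconclusive = some that reach 60%, reason not given; inactive = mean inhibition across replicates below 60%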
697 NFkB inh: inhibitors of PMA/ionomycin-induced NF-kB reporter, 697 cells, primary screen, B-cell NF-kB inhibitor project, cell-based, luminescence, uHTS | 697 B-cell NF-kB luciferase reporter, 16 h | inhibition, % at 4 µM | 330,000 compounds, 0.33% hits | AID 435022, 2010; in the data active = inhibition above about 35%
Jurkat NFkB inh: inhibitors of induced NF-kB luciferase reporter, primary screen, TCR NF-kB activation inhibitor project, cell-based, luminescence, uHTS; Jurkat, PMA/ionomycin-induced NF-kB luciferase reporter; inhibition, % at 4 µM; 330,000 compounds, 0.53% hits; in the data active = inhibition above about 50%
Each line names hits and unclear results; the compound was inactive in the other large screens.

CCOC(=O)c1c(NC(=O)CSc2nc3ccccc3s2)sc(C(C)=O)c1C	none
COc1ccccc1N1CCN(Cc2ccc(O)c3ncccc23)CC1	EBV LMP1 NFkB 73, Shn3 3UTR inh 88, Gli-Sufu antag 76, MITF TRPM1 inh 88
Cc1nnc(NC(=O)c2nc(S(=O)(=O)Cc3ccccc3C)ncc2Cl)s1	EBV LMP1 NFkB 81, Shn3 3UTR inh 96, MITF TRPM1 inh 80
Cc1ccc(-n2nnc(-c3nccs3)n2)cc1	EBV LMP1 NFkB 58
O=C(c1ccc(COc2ccccc2Cl)o1)N1CCCC1	EBV LMP1 NFkB 47
CC(C)NS(=O)(=O)c1ccc(NC(=O)C2CC3C=CC2C3)cc1 (configuration not stated)	none
CCCCCCNC(=O)O[C@H]1Cn2c(=O)ccc(=O)n2[C@@H]2CN(S(=O)(=O)c3ccc(C)cc3)C[C@]12O	Shn3 3UTR inh 91 (no result: Gli-Sufu antag, MITF TRPM1 inh, 697 NFkB inh, Jurkat NFkB inh)
Cc1ccn2cc(-c3ccc(O)c(O)c3)nc2c1	Shn3 3UTR inh 87
N/C(=N\OC(=O)c1ccc(Cl)cc1Cl)c1ccccn1	EBV LMP1 NFkB 56
CCOc1ccc(NC(=O)CSc2nnnn2C2CCCC2)cc1	none
O=c1c2[nH]c3ccccc3c2ncn1CCC1=CCCCC1	none
O=c1cc(-c2ccc(O)c(O)c2)oc2cc(O)c([C@@H]3O[C@H](CO)[C@@H](O)[C@H](O)[C@H]3O)c(O)c12	none
CCCCOc1ccc(OC(=O)c2cccnc2)cc1	none
COc1ccc(CCC(=O)NCCc2nc3ccccc3[nH]2)cc1	none
CCC(=O)N1CCc2cc(Br)c(S(=O)(=O)CCC(=O)NCCOC)cc21	none (no result: 697 NFkB inh, Jurkat NFkB inh)
O=C(NCc1cccnc1)c1ccc(-c2ccc(Cl)cc2)o1	none
COc1ccc(C(=O)COC(=O)c2ccc(N(C)C)cc2)cc1	none
CCOc1ccccc1CNC(=O)C1CCN(c2nnc(C)c3c(C)n(-c4ccc(C)cc4)nc23)CC1	MITF TRPM1 inh 95.7
O=C(c1cccs1)c1no[n+]([O-])c1C(=O)c1cccs1	MITF TRPM1 inh 67
C/C(=N\NC(=O)c1n[nH]c2c1CCC2)c1cccs1	EBV LMP1 NFkB 74.1, MITF TRPM1 inh 65.2
Cc1ccc(/C=N/NC(=O)c2n[nH]c3c2CCCC3)cc1	none (no result: EBV LMP1 NFkB, MITF TRPM1 inh)
CCN(CC)S(=O)(=O)c1ccc(N=NC2=C(O)CCCC2=O)cc1	EBV LMP1 NFkB 63
Cc1ccccc1NC(=O)Nc1ccc2c(c1)CCC2	none
Oc1ccccc1N=Nc1ccccc1O	EBV LMP1 NFkB 67, Gli-Sufu antag 87 (no result: 697 NFkB inh, Jurkat NFkB inh)
Cc1ccc2nc(-c3ccc(N)cc3)sc2c1	none
Cc1c(CCOC(=O)c2ccc(Cl)cc2Cl)sc[n+]1CC(=O)c1ccc(Br)cc1	none
CCOC(=O)CSC1=NC(=O)/C(=C/c2ccc(OC)cc2)S1	MITF TRPM1 inh 82
O=c1[nH]c(/C=C/c2ccccc2Cl)nc2ccccc12	none
COc1ccc(N(CC(=O)NC2CCCC2)C(=O)Cn2nnc(-c3ccc(OC)c(OC)c3)n2)cc1	none
COc1cccc(C(=O)O/N=C(\N)c2ccccn2)c1OC	EBV LMP1 NFkB 52
Cc1ccc(NS(=O)(=O)c2cccc(C(=O)O)c2)cc1S(=O)(=O)N1CCOCC1	none
COc1ccccc1C=NN=Cc1ccccc1O	EBV LMP1 NFkB 83 (no result: 697 NFkB inh, Jurkat NFkB inh)
CCSc1nnc(NC(=O)c2nc(S(=O)(=O)Cc3ccc(F)cc3)ncc2Cl)s1	Shn3 3UTR inh 96
CC(C)Oc1ccc(C(=O)Nc2nc3ccccc3[nH]2)cc1	EBV LMP1 NFkB 70, MITF TRPM1 inh 80
CC(C)c1nnc(NC(=O)c2nc(S(=O)(=O)Cc3ccc(F)cc3)ncc2Cl)s1	EBV LMP1 NFkB 85, Shn3 3UTR inh 98, MITF TRPM1 inh 75
O=C(Nc1cccc(F)c1)N1CCN(C/C=C/c2ccccc2)CC1	none
CC(C)(C)c1cc(N)n2nc(C(C)(C)C)cc2n1	none
O=C(CN1CC(c2ccccc2)CC1=O)N/N=C/c1cc(Br)ccc1O (configuration not stated)	Shn3 3UTR inh 88.0
O=C(Nc1ccc(Cl)cn1)C1C(c2ccccc2)C1(Cl)Cl (configuration not stated)	none
CCOc1ccc(Nc2nc(N)c3ccccc3n2)cc1	EBV LMP1 NFkB 53
OCCNc1c2ccccc2nc2ccccc12	MITF TRPM1 inh 88
COc1ccc(C2=NN(C(=O)COC(=O)c3ccc(S(C)(=O)=O)c([N+](=O)[O-])c3)C(c3ccco3)C2)cc1 (configuration not stated)	MITF TRPM1 inh 81
CC(C)(C)c1ccc(C(=O)Nc2cccnc2)cc1	none
O=C(Nc1ccc(OCC(F)(F)C(F)F)c(C(F)(F)F)c1)c1ccccc1	none
CSc1nnc(NC(=O)c2nc(S(=O)(=O)Cc3cccc(C)c3)ncc2Cl)s1	EBV LMP1 NFkB inconclusive, Shn3 3UTR inh 96, MITF TRPM1 inh 81
O=C(Oc1c(CN2CCOCC2)cc(Cl)c2cccnc12)c1ccccc1Br	MITF TRPM1 inh 70 (no result: Shn3 3UTR inh)
CCc1ccc(C(=O)Nc2nc3ccccc3[nH]2)cc1	EBV LMP1 NFkB 69, MITF TRPM1 inh inconclusive
O=C1C=CC2(C=C1)O[C@H](Cc1ccccc1)[C@@H](Cc1ccccc1)O2	EBV LMP1 NFkB 87, Shn3 3UTR inh 97, MITF TRPM1 inh 97 (no result: 697 NFkB inh, Jurkat NFkB inh)
c1ccc(-c2nnc(-c3ccccn3)nc2NC2CCCCC2)cc1	EBV LMP1 NFkB 86, Gli-Sufu antag 91, MITF TRPM1 inh 74
Nc1nc(Nc2ccccc2)nc2ccccc12	none
CCC(C)NC(=O)C1(O)c2cc(Br)ccc2NC(=O)N1c1cccc(OC)c1 (configuration not stated)	none
COc1ccc(Cc2c(-c3ccco3)nc3c(C)cc(Br)cn23)c(C)c1	none (no result: EBV LMP1 NFkB, Gli-Sufu antag, MITF TRPM1 inh, 697 NFkB inh, Jurkat NFkB inh)
CCN(CCO)c1ccc(N=Nc2cc(C)[nH]n2)cc1	EBV LMP1 NFkB 63, MITF TRPM1 inh 76
O=C(NC1=NCCS1)C1COc2ccccc2O1 (configuration not stated)	EBV LMP1 NFkB 71, MITF TRPM1 inh 80
Cn1nc(-c2ccc(Cl)cc2)c2cc(C(=O)N3CCN(c4ccccc4)CC3)sc21	none
Cc1snc2sc(C(=O)c3ccc(Br)cc3)c(N)c12	none
CC1=Nc2cc(C(=O)O)ccc2Sc2c(C)ccc(C)c21	none
O=c1oc2ccccc2cc1-c1nc2ccccc2o1	none
CC(C)(C)S(=O)(=O)c1cnc2c(-c3ccc(Cl)cc3)cnn2c1N	none
Clc1ccc(-n2nnc(-c3nccs3)n2)cc1Cl	none

Screening results as filed in PubChem.
